Rows were chosen to be rich in hits. Some 5.1% of all compounds tested hit in one or more screens of this group.
CRFR2-BP ag: agonists of CRF-BP/CRF-R2 complex, primary screen, cell-based, HEK293, calcium dye fluorescence, uHTS; CRF-binding protein / CRF receptor 2 complex (human); actives 0.46% (n = 350,000); activation, % at 13.2 µM; calcium dye fluorescence (FLIPR); percent of saturating CRF peptide response;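 active = activation of at least 50%, plus an integration ratio under a set limit after plate pattern correction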;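 also: plate controls were neutral control wells without compound for no effect and CRF at EC100 for full effect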
CRFBP-R2 block: antagonists of CRF-BP/CRF-R2 complex, primary screen, cell-based, HEK293, calcium dye fluorescence, uHTS. CRF-induced calcium fluorescence. inhibition, % at 11.8 µM. actives 0.59% (n = 350,000). AID 588475, 2011;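 active = inhibition of the ligand-induced calcium signal above about 50% at the single tested concentration, limit read from the data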
GRIN3A LBD mod: binders of NR3A ligand-binding domain, primary screen, biophysical, differential scanning fluorimetry, uHTS; Glutamate receptor ionotropic, NMDA 3A (GRIN3A) ligand-binding domain; NR3A LBD differential scanning fluorimetry, Tm shift; 0% = protein alone, 100% = glycine-bound protein; Tm shift relative to glycine control, % at 25 µM; actives 2.5% (n = 340,000);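 active = melting temperature shift of at least 10% of the positive control shift, at one fixed dose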
MPTP inh: mitochondrial permeability transition pore inhibitors, primary screen, biochemical, isolated mouse mitochondria, absorbance; AID 602449, 2012; Ca2+ swelling absorbance, 30 min; actives 1.4% (n = 360,000); inhibition, % at 10 µM;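 active = inhibition of 50% or more, scaled per plate between neutral and stimulator controls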;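 also: 0% = DMSO wells given calcium and 100% = 1 mM EGTA wells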
TMEM16A act: TMEM16A chloride channel activators or potentiators, primary screen, cell-based, HTS. B-score at 10 µM. actives 0.3% (n = 340,000). HEK293 TMEM16A/YFP-H148Q/I152L, iodide quench fluorescence; hits give low values;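 active = fluorescence-ratio B-score plate-corrected deviation score at least 3 library SD below zero, with starting fluorescence score within 5 deviations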;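 also: channel opened by trigger with iodide after compound preincubation; score built on the fluorescence ratio of max minus min over baseline; more negative score means more quench and so TMEM16A activation or potentiation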
Target sequence (Q8BHY3 whole entry, looked up): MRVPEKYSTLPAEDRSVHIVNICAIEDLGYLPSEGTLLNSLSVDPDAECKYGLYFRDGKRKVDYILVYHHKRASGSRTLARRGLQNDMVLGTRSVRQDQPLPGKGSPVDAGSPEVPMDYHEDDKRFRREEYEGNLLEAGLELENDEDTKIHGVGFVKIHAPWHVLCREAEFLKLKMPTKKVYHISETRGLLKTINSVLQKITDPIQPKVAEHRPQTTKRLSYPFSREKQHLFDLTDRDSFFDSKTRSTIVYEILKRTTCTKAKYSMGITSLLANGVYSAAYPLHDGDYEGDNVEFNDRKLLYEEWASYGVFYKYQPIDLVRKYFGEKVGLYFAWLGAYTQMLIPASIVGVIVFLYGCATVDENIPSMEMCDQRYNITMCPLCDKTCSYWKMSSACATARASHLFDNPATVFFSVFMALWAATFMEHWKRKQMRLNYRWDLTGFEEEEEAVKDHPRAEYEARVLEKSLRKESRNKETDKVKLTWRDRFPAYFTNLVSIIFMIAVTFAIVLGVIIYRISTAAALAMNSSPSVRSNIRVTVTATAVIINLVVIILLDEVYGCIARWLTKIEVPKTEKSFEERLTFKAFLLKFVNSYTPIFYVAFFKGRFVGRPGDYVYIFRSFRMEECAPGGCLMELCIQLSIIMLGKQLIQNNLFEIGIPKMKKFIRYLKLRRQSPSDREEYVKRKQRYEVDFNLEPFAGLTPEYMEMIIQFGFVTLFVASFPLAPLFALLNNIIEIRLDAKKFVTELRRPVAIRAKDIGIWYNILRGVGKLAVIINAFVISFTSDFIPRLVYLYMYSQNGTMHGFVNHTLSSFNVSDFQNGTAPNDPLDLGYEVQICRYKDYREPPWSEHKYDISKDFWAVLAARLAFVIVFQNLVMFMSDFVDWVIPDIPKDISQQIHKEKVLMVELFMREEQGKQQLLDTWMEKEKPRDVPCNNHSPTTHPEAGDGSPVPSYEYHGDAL
TMEM16A inh: TMEM16A chloride channel inhibitors, primary screen, cell-based, HTS; HEK293 TMEM16A/YFP iodide influx fluorescence, ionomycin; Anoctamin-1 (Mus musculus), Q8BHY3; AID 588511, 2011; actives 1.2% (n = 310,000); normalized B-score (activity score, 25-100; higher = stronger inhibition) at 10 µM;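 active = ratio plate-corrected score three or more library SD toward inhibition, starting fluorescence score within five deviations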;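 also: score derived from kinetic fluorescence span divided by baseline fluorescence per well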
* hit, by the source's call; i = inactive; . = no result given.

SMILES	CRFR2-BP ag	CRFBP-R2 block	GRIN3A LBD mod	MPTP inh	TMEM16A act	TMEM16A inh
Cc1ccc(NC(=O)CSc2nc(N)cc(=O)[nH]2)cc1S(=O)(=O)N1CCCCCC1	5	6	0	1	i	.
O=C(NCc1ccco1)c1cccc(-c2ccc3nccn3c2)c1	.	.	.	-1	.	.
Cc1ccccc1Nc1nc(=O)c2cc([N+](=O)[O-])ccc2s1	0	-5	-2	4	i	i
O=C(O)C1OC1(c1ccccc1Cl)c1ccccc1Cl (stereo unspecified)	-2	69*	0	0	i	.
Cc1ccc(S(=O)(=O)N2[C@@H](c3ccccc3F)C(C(=O)O)=CC[C@H]2c2ccc(Cl)c(Cl)c2)cc1	12	6	-20	5	i	100*
COc1ccc(NC(=O)c2nc3nccc(C)n3n2)cc1S(=O)(=O)N1CCOCC1	0	108*	-1	1	i	.
O=C1C(Cl)=C(Nc2ccc(O)cc2)C(=O)c2ccccc21	-4	86*	2	9	i	i
COc1cc2c(cc1Cl)/C(=C\CCN(C)C)c1ccccc1S2	1	-47	18*	0	i	i
Cc1noc(C)c1CCC(=O)Nc1cc(C(=O)O)ccc1Cl	-1	11	.	-2	.	.
COCCN1C(=O)CCC1(C)C(=O)Nc1ccc2ccccc2c1 (stereo unspecified)	.	.	.	0	.	.
COC(=O)c1[nH]c2ccc(F)cc2c1NC(=O)C1=COCCO1	-2	9	17*	-1	i	i
NS(=O)(=O)c1ccc(CCNC(=O)Cc2ccc(Cl)cc2)cc1	-2	11	1	0	i	i
CCC[C@H]1COCCS(=O)(=O)N1Cc1ccc(Br)cc1	.	.	.	.	.	i
COc1ccc(-c2cc(CCC(=O)N3CCN(c4cc(C)ccc4C)CC3)on2)cc1	-1	0	0	1	.	.
CSCCC(NC(=O)c1ccco1)C(=O)OC(C)C(=O)NC(=O)NC1CCCCC1 (stereo unspecified)	183*	-60	-1	0	i	i
COc1cc(/C=C2\C(=N)N3N=C(S(C)(=O)=O)SC3=NC2=O)cc(OC)c1OCCOc1ccccc1C	1	32	33*	2	i	i
CCn1c(=O)n(CC(=O)NC2CCCC(C)C2C)c(=O)c2ccccc21 (stereo unspecified)	-3	-2	11*	-3	i	i
CC(CC(=O)O)CC(=O)Nc1cc(C(F)(F)F)cc(C(F)(F)F)c1 (stereo unspecified)	-1	4	1	2	i	i
COc1cc(O)c2c(c1)COC2=O	-1	60*	7	0	i	i
N#C/C(C(N)=O)=c1/ccc2c(c1)N1C3=C(CCCC3)CC3CCCCC31N=2 (stereo unspecified)	-4	23	2	.	.	i
CCCCn1c(N)c(N(CCOC)C(=O)CCS(=O)(=O)c2ccc(Cl)cc2)c(=O)[nH]c1=O	0	5	2	0	i	i
CC1(C)CC(=O)C(C2C3=C(CC(C)(C)CC3=O)Oc3ccc4ccccc4c32)C(=O)C1 (stereo unspecified)	26	81*	0	0	i	i
CCCOCCc1nnc(N)s1	-1	-6	1	0	i	i
Oc1ccc(-c2nnc(Nc3cccc(O)c3)c3ccccc23)cc1	0	10	13*	3	i	i
C[C@@H]1CN([C@H](C)CO)C(=O)CCCn2cc(nn2)CO[C@H]1CN(C)C(=O)Nc1ccc2c(c1)OCCO2	-1	8	.	0	.	.
SMILES	CRFR2-BP ag	CRFBP-R2 block	GRIN3A LBD mod	MPTP inh	TMEM16A act	TMEM16A inh
Nc1ccc2c3c(cccc13)C(=O)N(c1ccccc1)C2=O	235*	-227	-3	-1	i	.
CCn1ncc(/C=N\NC(=O)c2ccc3c(c2)c(C)c(C)n3Cc2ccccc2)c1C	3	-2	-5	-1	i	i
O=[N+]([O-])c1cccc(COc2ccc(CN3CCOCC3)cc2)c1	-2	82*	-5	0	i	.
Cc1ccc(COc2ccc(/C=N/NC(=O)c3nnn(-c4nonc4N)c3COc3ccc(F)cc3)cc2)cc1	2	-12	21*	2	i	i
COc1ccc(-n2cc(CNCCc3nc(C)cc(C)n3)c(-c3ccccc3Cl)n2)cc1	-1	-14	-4	3	i	i
CCn1cc(C(=O)N2CCN(c3ccc(OC)cc3)CC2)c(=O)c2cc(S(=O)(=O)N3CCOCC3)ccc21	0	3	0	-1	i	i
CC(=O)N1CCN(c2ccc(NC(=S)NC(=O)c3ccc(C)c([N+](=O)[O-])c3)cc2)CC1	-1	13	-1	9	i	i
COc1ccc(C(CC(=O)N2CCCC(C)C2)c2c(OC)cc(OC)c3c(-c4ccccc4)cc(=O)oc23)cc1 (stereo unspecified)	1	11	16*	2	i	i
Cc1c(Cl)ccc2c1NC(=O)[C@]21N[C@@H](Cc2ccccc2)[C@H]2C(=O)N(c3ccc(F)cc3)C(=O)[C@H]21	25	-89	13*	4	i	i
O=C(CNC(=O)c1ccccc1O)N/N=C/c1cc(Br)ccc1OC(=O)/C=C/c1ccco1	5	-48	13*	.	.	i
N#Cc1ccc(OCC(O)CN2CCN(c3ncc(C(F)(F)F)cc3Cl)CC2)cc1 (stereo unspecified)	1	-6	-3	2	i	25*
COc1ccccc1C(=O)NC(=O)CSc1nnc(C)s1	0	-8	1	-2	i	i
CCOc1ccc(C(C)=O)cc1CN1C(=O)c2ccccc2S1(=O)=O	2	-9	-2	0	i	i
O=C(N/N=C/c1cccc(O)c1)N/N=C/c1cccc(O)c1	8	-8	10*	0	i	i
O=C(/C=C1\SC(=O)N(CC(=O)Nc2ccc(Cl)cc2)C1=O)Nc1ccc(F)cc1	1	2	36*	1	i	i
COc1cc(NC(=O)Nc2cccc(Cl)c2)c(C(=O)O)cc1OC	0	11	-6	2	i	i
Cc1ccc(Oc2ncccc2CO)cc1	-1	30	-1	-1	i	i
O[C@@H]1CN(CC2CCCCC2)[C@@H](c2ccc(Cl)cc2)C[C@H]1n1cc(-c2ccc(F)cc2)nn1	0	-1	.	-1	.	.
C[C@@H]1CC[C@@]2(O[C@@H](CCO)C[C@@H](O)[C@@H]2O)O1	-1	8	-1	1	i	i
O=C(NN=C1CCCC1)c1sc2ccccc2c1Cl	-1	0	-1	-1	i	i

High-throughput results deposited in PubChem by several laboratories.
